Values without a mark were called inactive. Activity calls are given as the source filed them. Calls come from the whole dose curve; as a rule, active = well fitted activation curve with a large enough effect in the repeat runs; inconclusive = weak or mixed curves; inactive = flat fitted curve, though single readings scatter.
Assay: A CellTox Green Cytotoxicity Assay to monitor cytotoxicity in HEK293 cells - 0 hour (AID 1224869); note: nearly all actives have a fitted effect of over 50% in size
Details: CellTox Green fluorescence; series mostly up to 76.8 µM; cytotoxicity: at the top concentration
Outline: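 Cells (HEK293, 600/well) and dye reagent are dispensed together. After 5 h at 37 C, 23 nL compound is pinned in. Plates stay at 37 C for 40 h with fluorescence read at 0h, 8h, 16h, 24h, 32h and 40h.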
% is set by controls: 0 for no effect and ±100 for the full control effect; potency is the fitted concentration of half-maximal effect.

Structure (SMILES) | cytotoxicity | Potency
O=C(O)CNC(=O)c1ccc([N+](=O)[O-])cc1 | 0.206% | 
Cn1cc(S(C)=O)c(=O)c2ccc(F)cc21 (centres undefined) | -3.63% [at 35.3 µM] | 
C=CCOCC(CC)(CO)COCC=C | 2.79% | 
CC(=O)Nc1ccc(S(N)(=O)=O)cc1 | -4.51% | 
C=C1CC[C@H]2C[C@@H]1C2(C)C | 5.21% | 
CCCCCCCCS(=O)(=O)Cl | -0.138% | 
C=C[Si](OC(=C)C)(OC(=C)C)OC(=C)C | 8.2% | 
O=C1NC(=O)[C@@]2(CCOc3ccc(F)cc32)N1 | 1.07% [at 35.3 µM] | 
CC/C=C\CC/C=C/CO | 1.06% | 
CN1CCCC1 | 5.19% | 
O=c1cc(CO)occ1O | 4.58% [at 35.3 µM] | 
CC(=O)CC(C)C | 0.85% | 
CO[Si](CCCOCC1CO1)(OC)OC (centres undefined) |  | inactive
CCN(CC)CCNC(=O)c1cc(S(C)(=O)=O)ccc1OC | 1.04% [at 35.3 µM] | 
N=C(N)c1ccccc1 | 3.36% | 
O=c1cc(-c2ccccc2)oc2ccccc12 | -2.44% | 
COc1ccc2c(c1)CCCC2=O | -4.85% [at 35.3 µM] | 

Structure (SMILES) | cytotoxicity | Potency
NC(=O)c1cn(Cc2c(F)cccc2F)nn1 | 10% [at 35.3 µM] | 
NC(CSCC(=O)O)C(=O)O (centres undefined) | -1.25% [at 35.3 µM] | 
O=C1CCCCCCCCCCCN1 |  | inactive
COc1ccc(CCN(C)CCCC(C#N)(c2cc(OC)c(OC)c(OC)c2)C(C)C)cc1OC (centres undefined) | -5.56% [at 35.3 µM] | 
Cc1cnc(NS(=O)(=O)c2ccc(N)cc2)nc1 | -0.979% [at 35.3 µM] | 
CC(=O)N(CC(O)CO)c1c(I)c(C(=O)NCCO)c(I)c(C(=O)NCC(O)CO)c1I (centres undefined) | 3.81% [at 35.3 µM] | 
C/C=C(\C)C#N | -2.71% | 
COC(=O)CCSCCC(=O)OC | -2.73% | 
COc1ccccc1OCC(O)CN1CCN(CC(=O)Nc2c(C)cccc2C)CC1 (centres undefined) | -0.108% [at 35.3 µM] | 
CN(C)CCCSc1ccccc1NC(=O)/C=C/c1ccccc1 |  | 16.9 µM (active)
CC(=O)OCC(=O)[C@@]1(O)CC[C@H]2[C@@H]3CCC4=CC(=O)CC[C@]4(C)[C@H]3C(=O)C[C@@]21C | -0.163% [at 35.3 µM] | 
N=C(N)c1ccc(OCCCOc2ccc(C(=N)N)cc2)cc1 | -6.56% [at 35.3 µM] | 
CCC=O | 3.81% | 
Nc1ccccc1S(=O)(=O)O | 0.0292% | 
Nc1nc2c(ncn2COC(CO)CO)c(=O)[nH]1 | -1.55% [at 35.3 µM] | 
CCN(CC)CCOCCOC(=O)C1(c2ccccc2)CCCC1 | -3.83% [at 35.3 µM] | 
CC/C=C\CCOC(C)=O | -0.469% | 
